# T cruzi growth-1: inhibitors of T. cruzi proliferation. T. cruzi beta-gal in NIH3T3, GalScreen luminescence, 90 h. inhibition, % at 8.34 µM. 5.9% of 77,000 active;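 active = mean inhibition above about 93%, with at least 55% of replicates each passing it, limit read from the data, passing the limit was not always enough; inconclusive = only one of those two conditions holds; inactive = neither condition holds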
# C diff growth: blocks growth of Clostridium difficile; Clostridium difficile clinical isolate growth, OD600, 24 h; active compounds read low; growth activity, negative = inhibition, % at 16 µg/mL (by protocol); 0.25% of 86,000 active; AID 1259249;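 active = mean growth activity at or below -80% and every replicate also at or below -80%; inconclusive = mean at or below -80% but some replicate above -80%; inactive = mean growth activity above -80%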;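 note: 0% = DMSO wells and -100% = levofloxacin 16 µg/mL wells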
# Pf Dd2 inh: inhibitors of Plasmodium falciparum Dd2 growth; P. falciparum Dd2 growth, SYBR Green, 72 h; active compounds read low; activity change, % at 10 µM; 2.3% of 94,000 active; in the data active = activity change below about -80%; inconclusive = no clear call, values can overlap the other calls
# T cruzi growth-2: blocks T. cruzi growth in NIH3T3 host cells. shares compounds with T cruzi growth-1. T. cruzi beta-gal in NIH3T3, GalScreen luminescence, 90 h. inhibition, % at 8.35 µM. 72% of 5,600 active. AID 651739;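 active = mean replicate inhibition above about 95% and at least 55% of replicates individually reaching it, limit read from the data; inconclusive = only one of the two criteria is met; inactive = neither criterion is met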
# T cruzi growth-3: Trypanosoma cruzi proliferation inhibition; inhibition, % at 2.09 µM; T. cruzi beta-gal in NIH3T3, GalScreen luminescence, 90 h; AID 651740; shares compounds with T cruzi growth-1; 21% of 5,600 active;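 active = mean inhibition above about 95%, with at least 55% of replicates also reaching it, limit read from the data; inconclusive = meets just one of the two conditions; inactive = meets neither condition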;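 note: plate controls were neutral control median for no effect and positive control median for full effect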
# 3T3 cytotox: kills mouse NIH/3T3 fibroblasts. shares compounds with T cruzi growth-1. NIH/3T3 viability, CellTiter-Glo ATP luminescence, 90 h. cytotoxicity (signal decrease), % at 8.35 µM. 14% of 5,600 active. AID 651742;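 active = mean signal decrease across replicates above about 35% based on untreated-well scatter, with enough replicates individually passing, limit read from the data; inconclusive = no rule stated though some were filed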;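 note: 0% = median of neutral control wells and 100% = median of positive control wells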
# NIH3T3 tox 2: kills mouse NIH/3T3 fibroblasts | shares compounds with T cruzi growth-1 | NIH/3T3 viability, CellTiter-Glo ATP luminescence, 90 h | inhibition, % at 24.9 µM | 56% of 5,600 active | AID 651744;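 active = mean loss of cell viability signal at or above a set limit, and enough replicates individually reaching it; inconclusive = meets only the mean limit or only the replicate share; inactive = meets neither condition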;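 note: 0% = median of neutral control wells and 100% = median of positive control wells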
# Starred values were filed as active, the others as inactive; ? = inconclusive; . = no result given. Compounds with a hit are over-represented: about 6.7% of the library has one in this group of screens.
SMILES,T cruzi growth-1,C diff growth,Pf Dd2 inh,T cruzi growth-2,T cruzi growth-3,3T3 cytotox,NIH3T3 tox 2
C[C@@H]1CN([C@H](C)CO)C(=O)Cc2cc(NC(=O)Cc3cn(C)c4ccccc34)ccc2O[C@@H]1CN(C)Cc1ccccc1,99.6*,-14.3,-23.9,103.9*,46.1,14.5,40.2*
CCC(=O)N1[C@H](CO)[C@H](c2ccc(C3=CCCCC3)cc2)[C@@H]1CNC1CCCC1,.,17.1,-75.7,.,.,.,.
C[C@@H]1CN([C@@H](C)CO)C(=O)c2cccc(NC(=O)Nc3ccc(C(F)(F)F)cc3)c2O[C@H]1CN(C)S(=O)(=O)c1cccs1,99.3*,13.0,-34.5,101.3*,70.8,32.9,38.7*
CC(=O)N1[C@@H](CO)[C@@H]2c3ccccc3N(S(=O)(=O)c3cccc(C)c3)C[C@@H]21,4.6,-5.6,7.8,.,.,.,.
C[C@@H]1CCCCO[C@@H](CN(C)Cc2ccncc2)[C@H](C)CN([C@H](C)CO)C(=O)c2cc(NS(=O)(=O)c3ccc(Cl)cc3)ccc2O1,?,-11.9,6.3,95.5*,55.2,-7.4,-7.4
CC(C)c1cn(CC[C@H]2CC[C@@H](NS(=O)(=O)c3ccc(Cl)cc3)[C@@H](CO)O2)nn1,-51.4,-1.6,-49.2,.,.,.,.
O=C(Nc1ccc(F)cc1)N1CCCCN2[C@H](C1)[C@H](c1ccc(-c3ccccc3F)cc1)[C@@H]2CO,?,26.4,20.3,108.8*,50.6,31.9,65.2*
C[C@H](CO)N1C[C@H](C)[C@H](CN(C)C(=O)NC2CCCC2)Oc2cc(C#Cc3ccc(F)cc3)ccc2S1(=O)=O,104.0*,-9.1,-47.2,95.3*,116.0*,-5.3,60.6*
COc1ccc2c3c(n(C)c2c1)[C@@H](CO)N(Cc1ccccc1F)CC31CCN(C(=O)C2CC2)CC1,.,3.9,-59.7,.,.,.,.
CCCN(C)C[C@H]1OCCCC[C@@H](C)Oc2ccc(NS(=O)(=O)c3ccc(Cl)cc3)cc2C(=O)N([C@H](C)CO)C[C@@H]1C,84.8,-2.6,-13.6,.,.,.,.
CC(C)CC#Cc1cnc2c(c1)C(=O)N([C@@H](C)CO)C[C@@H](C)[C@@H](CN(C)C(=O)c1ccc(F)cc1)O2,46.2,3.2,-17.8,.,.,.,.
CCC(=O)N1CC[C@@H]2[C@H]1c1cc(-c3ccccc3F)ccc1N(C)[C@H]2CO,91.5,-2.6,28.3,.,.,.,.
O=C(C[C@H]1CC[C@@H](NC(=O)NC2CCCCC2)[C@@H](CO)O1)NCc1ccc(F)cc1,.,1.7,21.0,.,.,.,.
CN(C)Cc1cn(CC[C@H]2CC[C@H](NS(=O)(=O)c3ccc(-c4ccccc4)cc3)[C@H](CO)O2)nn1,-405.2,.,9.8,.,.,.,.
COc1ccc2c3c([nH]c2c1)[C@H](CO)N(Cc1nccs1)CC31CCN(C(=O)C2CCCC2)CC1,.,-5.6,-25.0,.,.,.,.
O=C(Cc1ccccc1)N1C[C@H]2[C@@H](c3ccccc31)[C@H](CO)N2C(=O)Nc1ccc(F)cc1,9.4,-14.5,-0.9,.,.,.,.
C[C@@H]1CN([C@@H](C)CO)C(=O)c2cc(NS(=O)(=O)c3ccccc3)ccc2O[C@@H](C)CCCCO[C@H]1CN(C)Cc1ccccc1,.,0.8,-18.5,.,.,.,.
CCCC#Cc1ccc([C@H]2[C@H]3CN(CC4CC4)CCCCN3[C@H]2CO)cc1,48.0,-1.4,-34.4,.,.,.,.
C[C@@H]1CN([C@@H](C)CO)C(=O)c2cc(NC(=O)c3ccncc3)ccc2O[C@@H](C)CCCCO[C@@H]1CN(C)C(=O)c1ccccc1,48.1,-0.8,-12.7,.,.,.,.
CCCN(C)C[C@H]1OCCCC[C@@H](C)Oc2ccc(NS(=O)(=O)c3ccc(F)cc3)cc2C(=O)N([C@H](C)CO)C[C@@H]1C,-9.2,-5.6,0.4,.,.,.,.
C[C@@H]1CN([C@H](C)CO)C(=O)c2cc(NS(=O)(=O)c3ccc(F)cc3)ccc2O[C@H]1CN(C)S(C)(=O)=O,26.7,-1.8,15.9,.,.,.,.
O=C(C[C@H]1CC[C@@H]2[C@H](COC[C@@H](O)CN2Cc2cc(F)cc(F)c2)O1)NC1CCCC1,64.2,-3.6,-32.1,.,.,.,.
C[C@H](CO)N1C[C@H](C)[C@@H](CN(C)CC2CCCCC2)Oc2ccc(NC(=O)CCN3CCOCC3)cc2CC1=O,-33.3,1.8,-12.9,.,.,.,.
C[C@@H]1CCCCO[C@H](CN(C)S(=O)(=O)c2ccccc2)[C@H](C)CN([C@@H](C)CO)C(=O)c2cc(NS(=O)(=O)c3ccc(Cl)cc3)ccc2O1,118.1*,-16.3,-14.8,91.6,87.6,-4.2,-10.3
CN(C)C(=O)c1cccc(-c2ccccc2[C@@H]2[C@@H](C#N)N(C(=O)C3CC3)[C@H]2CO)c1,.,2.8,?,.,.,.,.
SMILES,T cruzi growth-1,C diff growth,Pf Dd2 inh,T cruzi growth-2,T cruzi growth-3,3T3 cytotox,NIH3T3 tox 2
CN(C)C(=O)c1cccc(-c2ccc([C@@H]3[C@@H](CO)N4CCCCN(S(C)(=O)=O)C[C@H]34)cc2)c1,-29.6,-5.4,4.0,.,.,.,.
C[C@H](CO)N1C[C@H](C)[C@@H](CN(C)C(=O)NC2CCCC2)Oc2cc(C#Cc3ccc(F)cc3)ccc2S1(=O)=O,60.3,14.8,-29.1,.,.,.,.
C[C@@H]1CN([C@H](C)CO)S(=O)(=O)c2ccc(C3=CCCCC3)cc2O[C@@H]1CN(C)C(=O)c1ccc(F)cc1,113.2*,-0.5,-35.5,107.4*,91.5,18.1,100.8*
N#C[C@@H]1[C@@H](c2ccc(C3=CCCCC3)cc2)[C@H](CO)N1C(=O)c1ccccn1,67.0,3.5,8.6,.,.,.,.
CC(=O)Nc1ccc2c(c1)C(=O)N(C)[C@@H]1CC[C@H](CC(=O)NCC3CCCCC3)O[C@H]1CO2,10.0,4.8,10.9,.,.,.,.
O=S(=O)(c1ccccc1)N1CCCCN2[C@H](CO)[C@H](c3ccc(C#Cc4ccccc4)cc3)[C@H]2C1,72.7,30.2,-73.0,.,.,.,.
Cc1ccc(S(=O)(=O)N(C)C[C@@H]2Oc3c(NS(C)(=O)=O)cccc3C(=O)N([C@H](C)CO)C[C@H]2C)cc1,36.5,6.4,17.4,.,.,.,.
N#C[C@H]1[C@@H](c2ccccc2-c2cccc(F)c2)[C@@H](CO)N1C(=O)C1CCCCC1,.,-18.8,0.7,.,.,.,.
CO[C@@H]1CN(C)C(=O)c2ccc(NC(=O)c3ccccc3)cc2OC[C@H](C)NC[C@@H]1C,.,.,24.7,.,.,.,.
O=C(c1ccc(F)cc1)N1CCCCN2[C@H](CO)[C@H](c3ccc(-c4ccc(F)cc4)cc3)[C@H]2C1,107.1*,33.0,-17.0,103.2*,80.8,31.2,105.5*
CC(C)CC#Cc1ccc2c(c1)O[C@H](CN(C)Cc1ccccc1F)[C@H](C)CN([C@@H](C)CO)S2(=O)=O,?,.,-65.3,106.7*,83.1,28.1,105.3*
CCCNC(=O)Nc1ccc2c(c1)OC[C@@H](C)N(C(C)=O)C[C@@H](C)[C@H](OC)CN(C)C2=O,.,-3.5,-60.4,.,.,.,.
COc1cccc(-c2ccc3c(c2)[C@@H]2[C@@H](CCN2C(=O)C2CCOCC2)[C@@H](CO)N3)c1,103.3*,-0.7,-7.3,100.7*,?,12.9,17.0

# Screening results: PubChem BioAssay, Broad Institute
